# In the supplement of paper PMC9254222:
# In all, about 1,100 compounds were measured (“Wnt reporter firefly/Renilla luciferase ratio relative to plate median”: median about 1.1, highest 2% from about 1.6 on). Only a selection was taken, and the highest values are over-represented in it overall.
# Tested on: HEK293T (UBE3A T485A transfected, BAR Wnt reporter)
# Assay: Wnt reporter firefly/Renilla luciferase ratio relative to plate median (fold (linear ratio)); higher = more Wnt/beta-catenin reporter activation
# Conditions: 24 h
# Procedure, shortened: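 HEK293T cells carrying a transfected BAR firefly luciferase Wnt reporter, TK-Renilla and an expression plasmid were exposed to chemicals at 0.01–100 uM for 24 h, with dosing four hours after transfection. Readout used Dual-Glo luciferase. The firefly/Renilla ratio defined Wnt activity and raw Renilla defined cell health, each median-centred per plate. Figures are means of four biological replicates.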
smiles,measurement,setting,value
Cc1cc(F)ccc1-c1cc(N2CC[C@@H](O)[C@H]2CO)ncc1N(C)C(=O)C(C)(C)c1cc(C(F)(F)F)cc(C(F)(F)F)c1,Wnt reporter firefly/Renilla luciferase ratio,concentration: 0.1 uM,1.27
same,Wnt reporter firefly/Renilla luciferase ratio,concentration: 1 uM,1.05
same,Wnt reporter firefly/Renilla luciferase ratio,concentration: 10 uM,1.16
same,Wnt reporter firefly/Renilla luciferase ratio,concentration: 100 uM,0.311
O=C(N[C@@H](c1ccccc1)[C@@H]1CCCCN1)c1cccc(C(F)(F)F)c1Cl,Wnt reporter firefly/Renilla luciferase ratio,concentration: 0.1 uM,0.912
same,Wnt reporter firefly/Renilla luciferase ratio,concentration: 1 uM,1.24
same,Wnt reporter firefly/Renilla luciferase ratio,concentration: 10 uM,0.921
c1ccc2cc3ccccc3cc2c1 [Anthracene],Wnt reporter firefly/Renilla luciferase ratio,concentration: 0.1 uM,0.982
same,Wnt reporter firefly/Renilla luciferase ratio,concentration: 1 uM,0.92
same,Wnt reporter firefly/Renilla luciferase ratio,concentration: 10 uM,0.951
same,Wnt reporter firefly/Renilla luciferase ratio,concentration: 100 uM,2.12
CCN(Cc1cccc(S(=O)(=O)[O-])c1)c1ccc(C(=C2C=CC(=[N+](CC)Cc3cccc(S(=O)(=O)[O-])c3)C=C2)c2ccccc2S(=O)(=O)[O-])cc1.[Na+].[Na+],Wnt reporter firefly/Renilla luciferase ratio,concentration: 0.1 uM,0.943
same,Wnt reporter firefly/Renilla luciferase ratio,concentration: 1 uM,1.04
same,Wnt reporter firefly/Renilla luciferase ratio,concentration: 10 uM,0.706
same,Wnt reporter firefly/Renilla luciferase ratio,concentration: 100 uM,0.433
OCC(O)CO [Glycerol],Wnt reporter firefly/Renilla luciferase ratio,concentration: 0.1 uM,1.1
same,Wnt reporter firefly/Renilla luciferase ratio,concentration: 1 uM,0.905
same,Wnt reporter firefly/Renilla luciferase ratio,concentration: 10 uM,1.05
same,Wnt reporter firefly/Renilla luciferase ratio,concentration: 100 uM,1.04
C#CCOC(=O)[C@@H](C)Oc1ccc(Oc2ncc(Cl)cc2F)cc1 [Clodinafop-propargyl],Wnt reporter firefly/Renilla luciferase ratio,concentration: 0.01 uM,1.28
same,Wnt reporter firefly/Renilla luciferase ratio,concentration: 0.1 uM,1.37
same,Wnt reporter firefly/Renilla luciferase ratio,concentration: 1 uM,1.14
same,Wnt reporter firefly/Renilla luciferase ratio,concentration: 10 uM,1.25
same,Wnt reporter firefly/Renilla luciferase ratio,concentration: 100 uM,0.479
COc1ccc(S(=O)(=O)N2C(=O)[C@@](c3ccccc3OC)(N3C[C@H](O)C[C@H]3C(=O)N(C)C)c3cc(Cl)ccc32)c(OC)c1 [Nelivaptan],Wnt reporter firefly/Renilla luciferase ratio,concentration: 0.1 uM,1.09
same,Wnt reporter firefly/Renilla luciferase ratio,concentration: 1 uM,0.857
same,Wnt reporter firefly/Renilla luciferase ratio,concentration: 10 uM,0.612
same,Wnt reporter firefly/Renilla luciferase ratio,concentration: 100 uM,0.355
CCCCOC(=O)[C@@H](C)Oc1ccc(Oc2ccc(C(F)(F)F)cn2)cc1 [Fluazifop-P-butyl],Wnt reporter firefly/Renilla luciferase ratio,concentration: 0.01 uM,0.757
same,Wnt reporter firefly/Renilla luciferase ratio,concentration: 0.1 uM,0.832
same,Wnt reporter firefly/Renilla luciferase ratio,concentration: 1 uM,1.04
same,Wnt reporter firefly/Renilla luciferase ratio,concentration: 10 uM,1.09
same,Wnt reporter firefly/Renilla luciferase ratio,concentration: 100 uM,1.67
Cc1cn([C@H]2C[C@H](N=[N+]=[N-])[C@@H](CO)O2)c(=O)[nH]c1=O [3'-Azido-3'-deoxythymidine],Wnt reporter firefly/Renilla luciferase ratio,concentration: 0.1 uM,1.15
same,Wnt reporter firefly/Renilla luciferase ratio,concentration: 1 uM,1.04
same,Wnt reporter firefly/Renilla luciferase ratio,concentration: 10 uM,1.15
same,Wnt reporter firefly/Renilla luciferase ratio,concentration: 100 uM,1.07
Nc1nc2nc[nH]c2c(=S)[nH]1 [6-Thioguanine],Wnt reporter firefly/Renilla luciferase ratio,concentration: 0.1 uM,1.31
same,Wnt reporter firefly/Renilla luciferase ratio,concentration: 1 uM,1.03
CCCCCCCCOC(=O)c1cc(O)c(O)c(O)c1 [Octyl gallate],Wnt reporter firefly/Renilla luciferase ratio,concentration: 0.1 uM,1.25
same,Wnt reporter firefly/Renilla luciferase ratio,concentration: 1 uM,1.3
same,Wnt reporter firefly/Renilla luciferase ratio,concentration: 10 uM,0.702
same,Wnt reporter firefly/Renilla luciferase ratio,concentration: 100 uM,0.614
CC1COc2c(N3CCN(C)CC3)c(F)cc3c(=O)c(C(=O)O)cn1c23 (centres undefined) [Levofloxacin],Wnt reporter firefly/Renilla luciferase ratio,concentration: 0.01 uM,1.21
same,Wnt reporter firefly/Renilla luciferase ratio,concentration: 0.1 uM,1.2
same,Wnt reporter firefly/Renilla luciferase ratio,concentration: 1 uM,1.05
same,Wnt reporter firefly/Renilla luciferase ratio,concentration: 10 uM,1.11
same,Wnt reporter firefly/Renilla luciferase ratio,concentration: 100 uM,1.45
CO[C@H]1/C=C/O[C@@]2(C)Oc3c(C)c(O)c4c(O)c(c(/C=N/N5CCN(C)CC5)c(O)c4c3C2=O)NC(=O)/C(C)=C\C=C\[C@H](C)[C@H](O)[C@@H](C)[C@@H](O)[C@@H](C)[C@H](OC(C)=O)[C@@H]1C [Rifampicin],Wnt reporter firefly/Renilla luciferase ratio,concentration: 0.1 uM,1.29
same,Wnt reporter firefly/Renilla luciferase ratio,concentration: 1 uM,1.07
same,Wnt reporter firefly/Renilla luciferase ratio,concentration: 10 uM,1.27
same,Wnt reporter firefly/Renilla luciferase ratio,concentration: 100 uM,0.362
CNCc1ccc(NC(=O)c2c[nH]c3c2C(=O)CCC3)cc1,Wnt reporter firefly/Renilla luciferase ratio,concentration: 0.1 uM,1.24
same,Wnt reporter firefly/Renilla luciferase ratio,concentration: 1 uM,1.06
same,Wnt reporter firefly/Renilla luciferase ratio,concentration: 10 uM,1.69
same,Wnt reporter firefly/Renilla luciferase ratio,concentration: 100 uM,0.318
CCC(C)c1ccccc1O (centres undefined) [2-(Butan-2-yl)phenol],Wnt reporter firefly/Renilla luciferase ratio,concentration: 0.1 uM,1.19
same,Wnt reporter firefly/Renilla luciferase ratio,concentration: 1 uM,0.977
same,Wnt reporter firefly/Renilla luciferase ratio,concentration: 10 uM,0.947
same,Wnt reporter firefly/Renilla luciferase ratio,concentration: 100 uM,1.14
CC(=O)OCCOCCOCCOC(C)=O [Triethylene glycol diacetate],Wnt reporter firefly/Renilla luciferase ratio,concentration: 0.1 uM,1.25
same,Wnt reporter firefly/Renilla luciferase ratio,concentration: 1 uM,1.16
same,Wnt reporter firefly/Renilla luciferase ratio,concentration: 10 uM,1.07
same,Wnt reporter firefly/Renilla luciferase ratio,concentration: 100 uM,1.26
